# High-throughput results from PubChem BioAssay.
# Rows were chosen to be rich in hits. Some 3.3% of all compounds tested hit in one or more screens of this group.
# HTT cytoprotect: qHTS Multiplex Assay to Identify Dual Action Probes in a Cell Model of Huntington: Cytoprotection (ATP); actives 0.14% (n = 230,000); PC12 HTT-Q103 induced, cytoprotection, ATP luminescence, 40 h; Potency, µM (highest dose often 56.4 µM), inactives show cytoprotection (ATP increase), hits mostly activators; note: potency is the fitted concentration of half-maximal effect; % of control where 0% means no effect; nearly all actives have a fitted effect of over 45% in size
#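 Stable PC12 Q103-GFP cells in serum-supplemented, phenol red-free DMEM; induction by tebufenozide at 100 nM final; compound dose series; cell viability quantified luminescently from ATP.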
# NPSR antagonist: qHTS Assay for Antagonists of the Neuropeptide S Receptor: cAMP Signal Transduction; Q6W5P4; CHO-NPSR cells, cAMP TR-FRET, antagonist mode; Potency, µM (highest dose often 38.3 µM), without a hit: at the top dose activity change, negative = inhibition, most hits filed as inhibitors; actives 1% (n = 220,000); note: potency is the fitted concentration of half-maximal effect; % is set by controls: 0 for no effect and ±100 for the full control effect; nearly all actives have a fitted effect of over 50% in size
# Target sequence (Q6W5P4 whole entry, looked up): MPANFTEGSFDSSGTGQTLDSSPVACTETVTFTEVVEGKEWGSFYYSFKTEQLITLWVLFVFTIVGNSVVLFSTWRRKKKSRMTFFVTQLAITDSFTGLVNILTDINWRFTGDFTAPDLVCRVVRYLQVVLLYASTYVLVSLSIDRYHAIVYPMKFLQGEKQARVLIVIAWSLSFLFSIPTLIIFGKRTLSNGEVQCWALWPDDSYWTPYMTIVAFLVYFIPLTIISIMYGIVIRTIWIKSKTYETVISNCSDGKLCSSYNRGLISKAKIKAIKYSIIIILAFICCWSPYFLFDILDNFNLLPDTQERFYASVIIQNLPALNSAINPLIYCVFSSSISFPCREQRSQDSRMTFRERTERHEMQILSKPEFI
# HTT aggregate: qHTS Multiplex Assay to Identify Dual Action Probes in a Cell Model of Huntington: Aggregate Formation (GFP); actives 1.1% (n = 220,000); PC12 HttQ103-GFP aggregates, Acumen cytometry, 40 h; AID 1688, 2009; Potency, µM (titrated, usually from 46.1 µM), without a hit: at the top dose activity change, negative = inhibition, actives largely listed as inhibitors; note: potency is the fitted concentration of half-maximal effect; % is set by controls: 0 for no effect and ±100 for the full control effect; nearly all actives have a fitted effect of over 60% in size
#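 Using laser scanning cytometry, GFP-positive aggregates were counted after lysis of PC12 cells induced with 100 nM tebufenozide to express HTT exon 1 Q103–GFP. Compounds were tested in titration.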
# ALOX12 inhib: qHTS Assay for Inhibitors of 12-hLO (12-human lipoxygenase). Polyunsaturated fatty acid lipoxygenase ALOX12 (Homo sapiens), P18054. actives 0.12% (n = 150,000). purified 12-hLO, xylenol orange hydroperoxide absorbance. Potency, µM (highest dose often 57.1 µM), for inactives: at the top dose activity change, negative = inhibition, actives largely listed as inhibitors; note: potency is the fitted concentration of half-maximal effect; % is set by controls: 0 for no effect and ±100 for the full control effect; nearly all actives have a fitted effect of over 55% in size
#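 Xylenol orange chromogenic assay: hydroperoxide from 12hLO oxidises Fe(II), giving red-shifted Fe(III)-XO absorbance. Conditions: 150 nM enzyme, 40 uM arachidonic acid, 25 mM Hepes pH 7.0, 0.01% Triton X-100, 30 min, room temperature.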
# PNC assembly inh: High Content Assay for Compounds that inhibit the Assembly of the Perinucleolar Compartment | PC3M PTB-GFP, PNC prevalence imaging, 16 h; stronger effect = lower value | actives 3.1% (n = 140,000) | activity change (PNC), negative = inhibition, % at 10 µM;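 active = readout at or below -70, meaning at least 70% loss of cells showing the perinucleolar compartment, a nuclear body marking cancer cells; inconclusive = readout between -30 and a set limit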;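 note: plate controls were DMSO wells for no effect and camptothecin positive control wells for full effect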
#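 PC3M cells stably expressing PTB-GFP, 750–1000 cells/well, treated 16 h at 37 °C with compound (23 nl of library stock), in duplicate. After paraformaldehyde fixation and Hoechst stain, imaged at 20x; PNC prevalence scored by image analysis.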
# IMPase cell inh: qHTS Assay for Identifying the Cell-Membrane Permeable IMPase Inhibitors; Inositol monophosphatase 1 (Rattus norvegicus), P97697; CHO-M1 cells, IP1 accumulation, HTRF TR-FRET ratio; inhibition (IP1 accumulation), % at 46.1 µM; 120,000 tested, under 10 active; active = well fitted curve in the direction sought with a large enough effect in the signal ratio, not every such curve was filed as active; inconclusive = small, poorly fitted or top-dose-only effect, or a change in a side signal; inactive = no such curve, though single readings can be large or run the other way; the % refers to the signal ratio;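 note: cells stimulated with carbachol in lithium chloride buffer; plate controls were DMSO basal wells for no effect and reference inhibitor wells for full effect; higher means more IMPase inhibition seen as more IP1 and lower FRET ratio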
#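 The IP-One HTRF competitive assay in carbachol-stimulated CHO-M1 cells quantifies cellular IP1. Compounds spanned up to 46 uM final, and activity is expressed as AC50 from concentration-response fits of the ratio and donor data.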
# Active calls of the source: *; ? = inconclusive; nt = no result shown; ! = a repeat was not active; [ ] = another dose, or the depositor's remark. Unless noted, calls come from the whole dose curve; as a rule, active = well fitted curve in the direction sought with a large enough effect; inconclusive = small, poorly fitted or top-dose-only effect, or another doubt; inactive = no such curve, though single readings can be large; an effect the other way counts as inactive or inconclusive.
SMILES,HTT cytoprotect,NPSR antagonist,HTT aggregate,ALOX12 inhib,PNC assembly inh,IMPase cell inh
CNC(=O)C1(C)C=CCN1C(=O)OC (stereo not drawn),-6%,nt,nt,-6%,nt,nt
CCOc1ccc2cc(C#N)c(SCC(=O)NC(C)CC)nc2c1 (stereo not drawn),-16%[10 µM],6.3µM*,6%,-5%,-27,?
c1ccc(N2CCN(Cc3ccnc4ccccc34)CC2)cc1,6%,28%[46.1 µM],-7%,2%,-28,11
COc1c(C2=CC(=O)N(C)C2=O)c2c(n1C)C(=O)c1ccccc1C2=O,14µM*,nt,nt,nt,nt,nt
O=C(Nc1ccc(C2SCCS2)cc1)c1ccccc1,-9%[10 µM],2%,-20%[9.22 µM],nt,nt,nt
Cc1ccc2nc(/C(C#N)=C\c3ccc(N4CCOCC4)o3)[nH]c2c1,-25%[10 µM],-9%,?,-29%,17,2
COc1cccc(N2C(C(C)=O)=NN(c3ccccc3)C2c2ccc(N3CCOCC3)cc2)c1 (stereo not drawn),nt,-35%,11µM*,-2%,?,nt
OC(CNCCc1ccccc1)c1ccccc1 (stereo not drawn),-1%,7%[46.1 µM],8%,3%,16,2
N#Cc1ccc(NC(=O)COC(=O)C2Cc3ccccc3CN2C(=O)c2ccccc2)cc1 (stereo not drawn),9%[10 µM],-35%,12%,-1%,-98*,nt
CN(CCc1ccccn1)c1ccc2c(c1)C(=O)c1ccccc1-2,12%[10 µM],nt,nt,-1%[11.4 µM],nt,nt
CCOc1ccc(NC(=O)C2CCCN(C)C2)cc1 (stereo not drawn),25%[10 µM],1%[7.67 µM],-16%[9.22 µM],nt,nt,nt
Nc1nc2c(c(=O)[nH]1)N=C(CNc1ccc(C(=O)NC(CCC(=O)O)C(=O)O)cc1)CN2 (stereo not drawn),7%[1.9 µM],nt,nt,-5%,nt,8
CCOC(=O)C(C)Sc1nc2c(c(-c3cccs3)c1C#N)CCC2 (stereo not drawn),nt,?,18%,-2%,?,nt
CCCCC(=O)NCCc1cc2ccc(OC)cc2[nH]c1=O,7%[10 µM],-1%[46.1 µM],0%,1%,-100*,-2
O=C(Nc1ccc(OCC(=O)N2CCOCC2)cc1)c1cncc(Br)c1,nt,9%,11µM*,4%,?,nt
O=C(COC(=O)Cc1ccsc1)Nc1ccc(S(=O)(=O)N2CCOCC2)cc1,3%[10 µM],4%[46.1 µM],-8%,-2%,?,-4
COc1ccc(C2C3=C(CCCC3=O)Nc3nc(C(F)(F)F)nn32)cc1OC (stereo not drawn),20%,-7%[46.1 µM],19%,3%,-23,1
Cc1sc2nc(C3CC3)nc(SCC(=O)N3CCCc4ccccc43)c2c1C,-9%[10 µM],-49%,-30%,-1%,10,nt
C/C=C/C1=CC2=CC(=O)C(C)(OC(=O)c3c(C)cc(O)cc3O)C(=O)C2=CO1 (stereo not drawn),44%,nt,nt,nt,nt,nt
Cc1cc(NC(=O)COC(=O)[C@H](Cc2c[nH]c3ccccc23)NC(=O)c2ccc(F)cc2)no1,-17%,-24%[46.1 µM],-2%,-2%,?,5
COCCNCCCOc1ccc(C(C)(C)c2ccccc2)cc1,nt,17%,6%,-5%,23,nt
COc1cccc(NC(=O)CCSc2nc(-c3ccco3)cc(C(F)(F)F)n2)c1,nt,nt,nt,nt,nt,3
CCN1CCS/C1=C\C=C\C1=[N+](CC)CCS1,-66%,-39%,1.1µM*,nt,nt,nt
O=C(CCN1C(=O)C2C3C=CC(C3)C2C1=O)NCCc1ccccc1 (stereo not drawn),13%[10 µM],-2%[46.1 µM],-12%,-3%,-93*,2
O=C(O)C1CCCN1C(=O)Nc1ccccc1 (stereo not drawn),1%[0.074 µM],-3%[46.1 µM],1.1µM*,6%,6,5
CCCCS(=O)(=O)/C=C\C=C/S(=O)(=O)CCCC,-97%[10 µM],5µM*,?,2%,?,9
CC(=O)N1CCN(C)CC1,0%,nt,nt,-3%,nt,-1
O=C1CC(c2cc(Br)ccc2F)c2cc3c(cc2N1)CCC3 (stereo not drawn),-86%,20%[46.1 µM],16%,-3%,-97*,-2
CCCCc1nc2c(c3c1C[C@H](C)OC3)CN(C(=O)c1cccnc1)CC2,10%[10 µM],nt,nt,0%[11.4 µM],nt,nt
O=C(N/N=C/c1cn(-c2ccccc2)nc1-c1cc2ccccc2o1)c1ccncc1,11%[10 µM],-26%,10µM*,-2%,76,nt
